Bioassay records deposited in PubChem by National Center for Advancing Translational Sciences (NCATS).
Compounds with a hit are over-represented: about 11% of the library has one in this group of screens.
NPR1 antag = Natriuretic polypeptide receptor (hNpr1) antagonism - Primary qHTS | HEK293 hNpr1 GloSensor cGMP, ANP-stimulated luminescence | Atrial natriuretic peptide receptor 1 (Homo sapiens), P16066 | Potency, µM (series often up to 46.3 µM), for inactives: at the highest dose activity change, negative = inhibition, actives largely listed as inhibitors | hit rate 1.6% among 76,000 | AID 1347048, 2019; calls by dose curve; note: nearly all actives have a fitted effect of over 60% in size
Target sequence (P16066 whole entry, looked up): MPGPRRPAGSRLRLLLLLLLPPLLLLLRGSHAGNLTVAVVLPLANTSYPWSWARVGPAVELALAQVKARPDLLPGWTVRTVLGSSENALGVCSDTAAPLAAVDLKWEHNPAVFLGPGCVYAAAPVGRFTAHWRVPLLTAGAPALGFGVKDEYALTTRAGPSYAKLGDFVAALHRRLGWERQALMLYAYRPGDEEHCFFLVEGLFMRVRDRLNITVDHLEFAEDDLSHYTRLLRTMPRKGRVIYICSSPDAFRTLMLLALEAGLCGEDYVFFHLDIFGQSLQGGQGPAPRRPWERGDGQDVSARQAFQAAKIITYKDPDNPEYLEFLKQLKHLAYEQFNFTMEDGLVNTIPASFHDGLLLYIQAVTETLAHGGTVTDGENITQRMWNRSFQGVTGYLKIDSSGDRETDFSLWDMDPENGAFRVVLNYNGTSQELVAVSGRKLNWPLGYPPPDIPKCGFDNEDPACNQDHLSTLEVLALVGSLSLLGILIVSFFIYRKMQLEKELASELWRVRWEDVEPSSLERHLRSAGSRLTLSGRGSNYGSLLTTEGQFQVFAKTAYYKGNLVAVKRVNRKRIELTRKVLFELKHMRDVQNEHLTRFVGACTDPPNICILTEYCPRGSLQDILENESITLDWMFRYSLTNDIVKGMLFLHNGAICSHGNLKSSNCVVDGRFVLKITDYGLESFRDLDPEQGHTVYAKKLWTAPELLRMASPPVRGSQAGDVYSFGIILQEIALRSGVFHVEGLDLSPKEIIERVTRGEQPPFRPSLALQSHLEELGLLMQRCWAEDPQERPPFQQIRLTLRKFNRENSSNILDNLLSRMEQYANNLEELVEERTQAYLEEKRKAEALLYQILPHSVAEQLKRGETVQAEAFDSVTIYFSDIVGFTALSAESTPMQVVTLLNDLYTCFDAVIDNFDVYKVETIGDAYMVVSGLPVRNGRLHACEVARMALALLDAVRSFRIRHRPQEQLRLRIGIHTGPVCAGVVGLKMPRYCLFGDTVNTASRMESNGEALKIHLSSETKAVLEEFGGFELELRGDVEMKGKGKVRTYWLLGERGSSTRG
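Compound pre-incubated 30 min at room temperature on GloSensor-loaded HEK293 cells stably carrying hNpr1 and the pGS-40F cGMP biosensor. Stimulation uses hNppA at 0.1 nM final; luminescence is taken at baseline and 20 min post-agonist.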
NIH3T3 tox = Cytotoxic Profiling in NIH 3T3 Cell Line of Diverse Libraries Using Quantitative High-Throughput Screening; NIH 3T3 viability, CellTiter-Glo ATP luminescence, 48-72 h; Potency, µM (series often up to 96.7 µM), for the others: at the top dose activity change, negative = cytotoxicity, actives largely listed as inhibitors; hit rate 4.3% among 94,000; note: nearly all actives have a fitted effect of over 55% in size
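Mouse fibroblast NIH 3T3 cells, 400 per well, received compound via pintool and were incubated for 48 or 72 hr prior to CellTiter-Glo ATP luminescence measurement.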
FLuc inh = Firefly luciferase inhibition profiling of diverse chemical library using quantitative high-throughput screening. Luciferin 4-monooxygenase (Photinus pyralis), P08659. purified P. pyralis luciferase, luminescence, biochemical. Potency, µM (top dose mostly 115 µM), actives largely listed as inhibitors. hit rate 2.5% among 76,000. AID 1347043, 2019; note: nearly all actives have a fitted effect of over 65% in size
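Purified P. pyralis luciferase (10nM final) in 50mM Tris acetate pH 7.5, 10mM Mg acetate, 0.01% Tween-20, 0.05% BSA with 10uM D-luciferin and 10uM ATP. Compounds titrated qHTS. Luminescence imaged on CCD.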
HEK cytotox = Cytotoxic Profiling in HEK 293 Cell Line of Diverse Libraries Using Quantitative High-Throughput Screening | hit rate 6.6% among 94,000 | AID 1345083, 2018 | HEK 293 viability, ATP luminescence (CellTiter-Glo), 48-72 h | Potency, µM (doses to about 115 µM), without a hit: at the top dose activity change, negative = cytotoxicity, usual class: inhibitors; note: nearly all actives have a fitted effect of over 60% in size
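Cytotoxicity was scored by loss of ATP-coupled luminescence (CellTiter-Glo) in HEK 293 cells. Compound treatment ran 48 or 72 hr at 37 degree Celsius, 5% CO2, 95% humidity.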
Starred values were filed as active, the others as inactive; i = inactive; ? = inconclusive; . = not tested or not shown; ! = a repeat was not active; [ ] = another dose, or the depositor's remark. Unless noted, calls come from the whole dose curve; as a rule, active = well fitted curve in the direction sought with a large enough effect; inconclusive = small, poorly fitted or top-dose-only effect, or another doubt; inactive = no such curve, though single readings can be large; an effect the other way counts as inactive or inconclusive. % is set by controls: 0 for no effect and ±100 for the full control effect; potency is the fitted concentration of half-maximal effect.

SMILES	NPR1 antag	NIH3T3 tox	FLuc inh	HEK cytotox
CC#CCn1cc2c3c(cccc31)[C@H](CC(C)C)N[C@H](C(=O)NCCC)C2	-5.4%[70.6 µM]	39.8µM*	i	56.2µM*
Cc1nn(-c2ccccc2)c2c1C(C(C)C)N(C1CCCN(C(=O)c3ccc(F)cc3)C1)C2=O (stereo unspecified)	.	?	.	28.2µM*
CN1CCN(c2ccc(-c3cc4c(ccn4C)c(C(=O)NCc4cccnc4)n3)cc2)CC1	-3.7%	?	?	28.2µM*
Cn1nc(C2CCCN(C(=O)Nc3ccc4c(c3)OCCO4)C2)n(C2CCCC2)c1=O (stereo unspecified)	-1.8%	2.0%	31.6µM*	12.1%
O=C(NCc1cccc(Cl)c1)C1CCN(c2nccc(Nc3ccccc3Cl)n2)CC1	.	-14.3%	.	?
CC(=O)Nc1cccc(-c2nc(-c3c(C)noc3C)cc3c2cc(C)n3CCN(C)C)c1	6.9%[70.6 µM]	?	i	79.4µM*
CC(=O)Nc1ccccc1-c1c(C)nn2c1N(C(=O)Cc1ccccc1)CCC2	-1.5%[70.6 µM]	?	i	0.9%[172 µM]
Cc1ccc(-c2cc3c(=O)n(CCNC(=O)c4ccc(F)cc4)ccn3n2)c(C)c1	?	-26.3%	?	?
COc1cccc(CN2Cc3cc(NC(=O)c4ccccc4)ccc3OC(C)C2=O)c1OC (stereo unspecified)	-11.8%	?	i	?
O=c1n(-c2ccc(Cl)cc2)nc2n1CCN(Cc1ccc(F)cc1)C2	.	28.2µM*	.	39.8µM*
CN(Cc1ccco1)C(=O)c1ccc(-c2ccc(N3CCCCCC3)nc2)cc1	?	?	?	39.8µM*
c1ccc(CCCc2noc(-c3ccc(N4CCOCC4)nc3)n2)cc1	-24.1%	-14.3%	i	?
CN1CC(=O)N(C2CCCC2)Cc2c(NCc3cccc(C(F)(F)F)c3)ncnc21	.	?	.	35.5µM*
COc1ccc(-c2ccnc(N[C@H]3CO[C@H]4[C@@H]3OC[C@@H]4NC(=O)c3ccc4c(c3)OCO4)n2)cc1	?	?	i	31.6µM*
CNC(=O)C1CCN(C(=O)c2coc(COc3ccc4ccc(OC)cc4c3)n2)C1 (stereo unspecified)	-24.1%	?	?	?
CN(C)c1cccc(-c2nc(N3CCOCC3)cc3c2CN(Cc2cnn(C)c2)C3=O)c1	3.2%[70.6 µM]	44.7µM*	i	?
COCCn1c(=O)c(C(=O)NCCCc2ccccc2)nc2cccnc21	.	-28.8%	.	3.8%
COc1ccc(CCN(C)C2CCCN(c3ncccc3C#N)C2)cc1OC (stereo unspecified)	-3.7%	-20.2%	i	-8.4%
O=C(c1ccc(F)c(Cl)c1)N1CCN(c2cc(-c3ccccc3)[nH]n2)CC1	-29.2%	?	i	?
Cc1nn2c(c1-c1ccccc1OCc1ccccc1)N(C(=O)C1CCC1)CCC2	1.4%[70.6 µM]	?	i	39.8µM*
COc1cc(OC)cc(OCc2nc3c(n2Cc2ccccc2)C(=O)N(Cc2ccccc2F)CCN3)c1	-20.8%	?	i	31.6µM*
CC(C)C(=O)N1Cc2ccccc2CC2(CCCN(CC3CCNC3)C2)C1 (stereo unspecified)	.	-26.3%	.	?
COCc1ccc2c(c1)c(OC(C)(C)C(=O)NCCCn1ccnc1)nn2Cc1ccccc1	-1.0%	22.4µM*	i	-16.8%
Cc1ccc(Cn2cc(-c3ccncc3)cc2C(=O)NCc2ccc(N(C)C)cc2)cc1	0.2%	?	i	44.7µM*
Cn1ccc2c(C(=O)NCc3cccnc3)nc(-c3cncnc3)cc21	1.6%[70.6 µM]	44.7µM*	i	-20.9%[172 µM]
SMILES	NPR1 antag	NIH3T3 tox	FLuc inh	HEK cytotox
COc1ccc(S(=O)(=O)NC[C@@H]2C=C(C)[C@H](CC(=O)N3CCN(c4ccccn4)CC3)C[C@H]2C(C)C)cc1	-16.9%	8.91µM*	i	?
Cc1ccc(C2c3cc(OCc4nc(C(=O)NC5CC5)co4)ccc3CCN2C(=O)C2CC2)cc1 (stereo unspecified)	-24.4%	?	i	?
Cc1ccc(C)c(NC(=O)N2C[C@@H](F)C[C@H]2C(=O)N2CCCCC2)c1	-1.2%	?	i	10.9%
COc1ccc(C2(C(=O)N3c4ccccc4CC3c3noc(C4CCOCC4)n3)CC2)cc1 (stereo unspecified)	-3.7%	?	25.1µM*	?
COc1cc(Cl)cc(CN2CCC(O)(c3ccccc3)CC2)c1OC	-10.4%	?	i	-10.7%
CN(C)C(=O)N1CCCC(c2nc(CCOCC3CCCC3)no2)C1 (stereo unspecified)	.	-34.1%	.	?
COc1cc(=O)n2c(c1C(=O)Nc1ccc(N(C)C)cc1)CCCC2	-5.4%	-29.7%	35.5µM*	?
C[C@]1(CO)[C@H]2Cc3sc(NC(=O)c4ccnc(Cl)c4)nc3[C@@H](CC(=O)O)[C@]2(C)CC[C@H]1O	-17.8%	i	i	i
COc1ccc(-c2noc(-c3ccc(N4C[C@H]5CC[C@H]4C5)nc3)n2)cc1	?	-22.2%	25.1µM*	?
NC(=O)Cc1c[nH]c2ncc(-c3cccc(OC(F)(F)F)c3)cc12	-11.5%[70.6 µM]	?	i	?
O=c1cc(N2CCOCC2)oc2c(-c3cccc4[nH]ccc34)nccc12	6.9%[70.6 µM]	8.91µM*	i	?
CN(Cc1ccccc1)C(=O)c1ccc2c(c1)NC(C)(COc1ccccc1)CO2 (stereo unspecified)	-10.2%[70.6 µM]	50.1µM*	i	70.8µM*
COc1cccc(CC(=O)N2CCN(c3cc(-c4ccc(Cl)cc4)[nH]n3)CC2)c1	?	?	i	?
O=C(Nc1ccccc1)c1nnn2c1CN(Cc1ccccc1)C(=O)CC2	0.4%[70.6 µM]	100µM*	i	i
NC(=O)c1noc(CN2CCOc3c(O)cc(-c4csc5ccccc45)cc3C2)n1	-15.1%	?	i	?
COc1ccc(CN2CCC3(CC2)CC(c2cccc(C(F)(F)F)c2)=NO3)cc1	1.8%	?	i	50.1µM*
COc1cccc(-c2cc(C(=O)NCc3cccc(Cl)c3)c3cnn(C)c3n2)c1	.	22.4µM*	.	?
COC(=O)N1CC(N2C(=O)c3c(c(C)nn3-c3ccccc3)C2C(C)C)C1 (stereo unspecified)	.	-29.4%	.	?
O=C(NC1CCN(c2cc(-c3ccc(Cl)cc3)[nH]n2)CC1)c1cccc(F)c1	2.4%	-2.6%	i	?
Cc1ccccc1CN1C[C@H](O)C[C@H]1c1nc(-c2ccncc2)no1	1.8%[70.6 µM]	?	i	?
CCOc1ccc(C(=O)NC2CCCN(c3cc(-c4ccc(OC)cc4)[nH]n3)C2)cc1OCC (stereo unspecified)	1.4%	-14.9%	i	?
CN(C)CCN(C)C(=O)c1cc(-c2ccccc2F)cc2c1OCCN2Cc1cccnc1	-3.2%	?	i	79.4µM*
COc1ccccc1Nc1ccnc(N2CCCC(C(=O)NCc3ccc(Cl)cc3)C2)n1 (stereo unspecified)	.	?	.	11.2µM*
CCc1ccc(C(=O)N2CCC(N3C(=O)N(Cc4cccnc4)CC34CCOC4)CC2)cc1 (stereo unspecified)	.	?	.	i
COc1ccc(-c2cc3c(=O)n(CCNC(=O)c4cc(Cl)ccc4F)ccn3n2)cc1	-19.8%	-19.0%	?	79.4µM*
